# Avidin bead fluor: avidin bead compound fluorescence profile; Avidin beads, compound fluorescence 488/530 nm, flow cytometry; hits give high values; fluorescence (KMESF) at 10 µM; 220,000 compounds, 0.38% hits; in the data active means fluorescence above about 47
# RGS7-Gao reg: modulates binding of RGS7 to human Galphao; 220,000 compounds, 0.35% hits; AID 1439; binding response (% of control), % at 10 µM; Multiplexed bead flow cytometry; actives lie on both sides; in the data active means binding response below about 49% or above about 150%; inconclusive means no clear call, values can overlap the other calls; inactive means in between;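 further: fluorescent Galphao held in activated GDP-AlF4 state binding bead-coupled RGS7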
# Target sequence (P09471 whole entry, looked up): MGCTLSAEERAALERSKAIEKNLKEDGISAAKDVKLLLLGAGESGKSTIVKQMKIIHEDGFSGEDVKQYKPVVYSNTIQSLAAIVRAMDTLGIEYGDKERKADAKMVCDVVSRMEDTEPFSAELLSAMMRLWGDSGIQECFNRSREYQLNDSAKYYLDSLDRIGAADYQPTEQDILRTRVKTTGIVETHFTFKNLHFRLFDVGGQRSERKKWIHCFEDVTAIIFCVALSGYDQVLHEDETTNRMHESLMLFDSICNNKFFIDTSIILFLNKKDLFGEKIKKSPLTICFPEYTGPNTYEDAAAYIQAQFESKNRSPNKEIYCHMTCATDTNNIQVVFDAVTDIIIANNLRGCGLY
# GSH fluor: compound fluoresces at 488/530 nm on GSH beads; GSH beads flow cytometry, compound fluorescence 488/530 nm; hits give high values; fluorescence (KMESF) at 10 µM; 190,000 compounds, 0.25% hits; AID 1776; in the data active means fluorescence above about 89;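 further: glutathione beads carrying GST-tagged Bcl family fusion proteins plus one bare bead set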
# RGS4-Gao reg: human RGS4-Galphao interaction regulation. AID 1415. Multiplexed bead flow cytometry, RGS4-Galphao binding; actives lie on both sides. binding response (% of control), % at 10 µM. 220,000 compounds, 0.33% hits. P09471; in the data active means binding response below about 49% or above about 150%; inactive means in between;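 further: fluorescent Galphao activated with aluminum fluoride binding bead-coupled RGS4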
# RGS8-Gao reg: human RGS8-Galphao interaction regulation; AID 1423; 220,000 compounds, 0.34% hits; P09471; response (percent of control binding), % at 10 µM; multiplexed bead flow cytometry, RGS8-Galphao binding; actives lie on both sides; in the data active means response below about 60% or above about 140%; inactive means in between;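 further: Galphao activated as the GDP aluminium fluoride complex binding bead-coupled RGS8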
# RGS16-Gao HTS: RGS16-Galphao interaction regulator (human); bead-based flow cytometry RGS16-Galphao binding, fluorescence; actives lie on both sides; binding response (% of control), % at 10 µM; 220,000 compounds, 0.38% hits; AID 1441;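 further: Galphao activated by GDP with aluminum fluoride before binding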
# Target sequence (O15492 whole entry, looked up): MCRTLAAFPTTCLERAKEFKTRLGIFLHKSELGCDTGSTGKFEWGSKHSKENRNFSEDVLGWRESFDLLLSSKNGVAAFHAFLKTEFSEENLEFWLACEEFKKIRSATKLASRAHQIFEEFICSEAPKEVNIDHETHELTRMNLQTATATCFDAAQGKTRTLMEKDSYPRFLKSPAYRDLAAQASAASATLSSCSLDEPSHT
# Target sequence (P09471 whole entry, looked up): as the sequence (P09471 whole entry, looked up) above
# RGS4-Gao HTS: regulators of human RGS4-Galphao interaction; shares compounds with RGS16-Gao HTS; multiplexed bead flow cytometry, RGS–Galpha-o binding; RGS4–Galpha-o binding response, % at 10 µM; 1,600 compounds, 99% hits; AID 1504;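 further: fluorescently labeled Galpha-o bound to GDP with aluminium fluoride binding biotinylated RGS beads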
# Biotin-avidin: interferes with biotinylated probe binding to avidin beads; shares compounds with RGS16-Gao HTS; streptavidin beads, fluorescein-biotin binding, flow cytometry; inhibition, % at 10 µM; 1,700 tested, under 10 active; AID 1783;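 active means inhibition above 50%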;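 further: median green fluorescence of gated singlet beads compared with DMSO control wells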
# RGS8-Gao single: RGS8-Galphao interaction regulation, single point confirmation. shares compounds with RGS16-Gao HTS. bead-based flow cytometry RGS8-Galphao binding, fluorescence; actives lie on both sides. binding response (% of control), % at 10 µM. 1,700 compounds, 3% hits; in the data active means binding response below about 72% or above about 130%; inactive means in between;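 further: Galphao activated as GDP AlF4 complex before binding bead RGS8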
# RGS7-Gao single: RGS7-Galphao interaction regulation, single point confirmation. shares compounds with RGS16-Gao HTS. bead-based flow cytometry RGS7-Galphao binding; actives lie on both sides. response (percent of control binding), % at 10 µM. 1,700 compounds, 7.8% hits. AID 1837; in the data active means response below about 75% or above about 130%; inactive means in between;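 further: fluorescent Galphao activated with GDP and aluminum fluoride binding bead-coupled RGS7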
# RGS16-Gao single: confirmation of regulators of human RGS16-Galphao interaction. 1,700 compounds, 4% hits. AID 1838. response (% of control binding), % at 10 µM. bead-based flow cytometry, RGS16-Galphao binding; actives lie on both sides. shares compounds with RGS16-Gao HTS; in the data active means response below about 74% or above about 130%; inactive means in between;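 further: Galphao activated as the GDP aluminium fluoride complex binding bead-coupled RGS16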
# RGS4-Gao single: RGS4-Galphao interaction regulation, single point confirmation; 1,700 compounds, 4% hits; AID 1840; RGS4-Galphao binding, multiplexed bead flow cytometry; actives lie on both sides; binding response (% of control), % at 10 µM; shares compounds with RGS16-Gao HTS; in the data active means binding response below about 74% or above about 130%; inactive means in between
# RGS19-Gao single: confirmation of regulators of human RGS19-Galphao interaction. bead-based flow cytometry RGS19-Galphao binding; actives lie on both sides. response (percent of control binding), % at 10 µM. 1,700 compounds, 5% hits. shares compounds with RGS16-Gao HTS; in the data active means response below about 50% or above about 160%; inactive means in between
# Hits are given with their value; - = inactive; ? = inconclusive; . = no result shown; [ ] = dose if it differs, or a comment. Rows were chosen to be rich in hits. Some 1.2% of all compounds tested hit in one or more screens of this group. Unless noted, how the calls were made is not given here.
SMILES,Avidin bead fluor,RGS7-Gao reg,GSH fluor,RGS4-Gao reg,RGS8-Gao reg,RGS16-Gao HTS,Biotin-avidin,RGS8-Gao single,RGS7-Gao single,RGS16-Gao single,RGS4-Gao single,RGS19-Gao single,others
CN1C(=O)c2ccccc2C(C(=O)NCCCN2CCCC2=O)C1c1c[nH]c2ccccc12 (stereo unspecified),-,-,-,-,-,-,.,.,.,.,.,.,
COc1cc(-c2cc(C(=O)NN3CCN(C)CC3)c3ccccc3n2)cc(OC)c1OC,-,-,-,-,-,281.8[activator],-,-,-,-,-,-,RGS4-Gao HTS=110.5
Cc1cc(C)cc(C(=O)OCC(=O)NCc2cccs2)c1,-,-,-,-,-,176[activator],-,-,-,-,-,-,RGS4-Gao HTS=110
O=C(N/N=C/c1cc([N+](=O)[O-])ccc1Cl)c1cc(-c2ccccc2)nc2ccccc12,-,?,.,-,-,-,.,.,.,.,.,.,
Cc1ccc(C)c(NC(=S)c2ccc3ccccc3n2)c1,-,8.0,-,19,15,2.2,-,-,-,-,-,-,
CSc1ncccc1C(=O)OCC(=O)c1cccs1,-,-,-,-,-,-,.,.,.,.,.,.,
O=[N+]([O-])c1ccc(COc2ccccc2/C=N/O)cc1,-,-,-,-,-,22.5,-,-,-,-,-,-,RGS4-Gao HTS=89.2
O=C(NC1CCCCCCC1)C1CCN(S(=O)(=O)N2CCCC2)CC1,-,-,-,-,58.5,-,-,-,-,-,-,-,RGS4-Gao HTS=57.9
CCc1c(C(=O)Nc2ccccc2)c(C)[nH]c(=S)c1C#N,-,-,-,-,-,-59,-,-,130[activator],-,-,-,RGS4-Gao HTS=99
CN1C(=O)NC(c2cccc(O)c2)C(C(=O)c2cccs2)C1(O)C(F)(F)F (stereo unspecified),-,-,-,-,-,-,.,.,.,.,.,.,
Cc1ccc(C)n1Cc1ccc(C(=O)O)cc1,-,49,-,-,-,-,.,.,.,.,.,.,RGS4-Gao HTS=89
COc1ccc(-c2noc(CN(C)Cc3ccc(C)o3)n2)cc1,-,-,-,-,-,-,.,.,.,.,.,.,
S=C(NCc1ccco1)Nc1ccc(Oc2ccc(Cl)cc2)cc1,-,?,.,-37,14,-20,-,-,-,-,-,-,
Cn1c(=O)c2c(nc(NCCO)n2CCc2ccccc2)n(C)c1=O,-,-,-,-,-,-,.,.,.,.,.,.,
C/C(Cc1ccccc1)=N\NC(=O)CNC(=O)c1ccccc1Br,-,-,-,-,-,17,-,-,75,-,-,-,RGS4-Gao HTS=88
Cc1ccc(OC/C(=N\O)C(C)(C)C)c([N+](=O)[O-])c1,-,-,-,-,-,-,.,.,.,.,.,.,
CC(=O)c1cccc(NC(=O)CC2S/C(=N/N=C/c3cccs3)NC2=O)c1 (stereo unspecified),-,-,-,-,-,-,.,.,.,.,.,.,
Cc1cc(C)cc(N(C(=O)Cc2cccs2)C(C(=O)NC2CCCC2)c2ccc(C)o2)c1 (stereo unspecified),.,.,-,.,.,.,-,-,-,-,-,-,
CC1(C)CC(=O)C=C(Nc2ccc(F)cc2F)C1,-,-,-,-,-,-,.,.,.,.,.,.,
O=C(Nc1ccc2c(c1)OCO2)C1CCN(Cc2cnn(-c3ccccc3)c2-n2cccc2)CC1,-,37,-,-,56,-,-,-,-,-,-,-,RGS4-Gao HTS=79
CC(C)(C)c1nnc2sc(SC/C(O)=C(\C#N)c3nc4ccccc4[nH]3)nn2c1=O,-,161[activator],-,177[activator],148[activator],178[activator],-,-,-,-,-,-,
COCCCNC(=S)NNC(=O)c1cccnc1,-,-,-,-,-,-,.,.,.,.,.,.,
O=C(CN(Cc1ccco1)C(=O)c1ccccc1)Nc1ccc(Cl)c(Cl)c1,-,-,-,-,-,-,.,.,.,.,.,.,
COc1ccc2cc3cc(C(=O)NCc4cccnc4)oc3nc2c1,-,-,-,-,-,-,.,.,.,.,.,.,
CCC(C)N(C)C(=O)c1cc2ccccc2c(-c2ccccc2Cl)n1 (stereo unspecified),-,-,-,-,-,-,.,.,.,.,.,.,
SMILES,Avidin bead fluor,RGS7-Gao reg,GSH fluor,RGS4-Gao reg,RGS8-Gao reg,RGS16-Gao HTS,Biotin-avidin,RGS8-Gao single,RGS7-Gao single,RGS16-Gao single,RGS4-Gao single,RGS19-Gao single,others
CC(=O)NC1(C(F)(F)F)NC(=O)N(c2ccc(F)cc2)C1=O (stereo unspecified),-,?,-,-,-,-,.,.,.,.,.,.,
Cc1cc(=O)[nH]c(SCn2nnc3ccccc3c2=O)n1,-,29.6,-,36.2,36.5,-,-,-,-,-,-,-,
Cc1ccc(Nc2nc(N)nc(CN3CCN(Cc4ccc5c(c4)OCO5)CC3)n2)cc1Cl,-,45.3,-,-9.2,-,-,-,-,-,-,-,-,
CCNC(=O)c1cc2ccccc2o1,-,14.7,-,10.4,16.5,11.2,-,-,-,-,-,-,
COC(=O)c1cccc(NC(=O)Cc2ccc(OC)cc2)c1C,-,-,-,-,-,-,.,.,.,.,.,.,
NC(=O)C1CCCN1 (stereo unspecified),-,?,-,-,-,-,.,.,.,.,.,.,
Cc1ccc(NC2(c3nnnn3-c3c(C)cccc3C)CCCCC2)cc1,-,-,-,-,-,280.8[activator],-,-,-,-,-,-,RGS4-Gao HTS=116.1
Cc1cccc(OC(C)C(=O)N(Cc2cccs2)C2CCS(=O)(=O)C2)c1C (stereo unspecified),-,-,-,-,-,-16,-,-,-,-,-,-,RGS4-Gao HTS=69
CC(Sc1ncnc2ccccc12)C(=O)Nc1ccc2c(c1)OCO2 (stereo unspecified),.,.,-,.,.,.,-,-,-,-,-,-,
CC(=O)N/N=C(\C)c1cccc(NC(=O)c2cccs2)c1,-,-112,-,-636,34,-,-,-,-,-,-,-,
Cc1ccc(-c2cc(C(F)(F)F)c(C#N)c(=O)[nH]2)cc1,-,-,-,-,-,-,.,.,.,.,.,.,
Cc1onc(-c2ccccc2Cl)c1C(=O)Nc1nn[nH]n1,-,-,-,46.6,52.7,-,-,-,-,-,-,-,
Cc1cc2ccccc2n2c(SCC(=O)NCC3CCCO3)nnc12 (stereo unspecified),-,-,-,-,-,-,.,.,.,.,.,.,
